The source of these data is publication PMC4552634, “A New Set of Chemical Starting Points with Plasmodium falciparum Transmission-Blocking Potential for Antimalarial Drug Discovery” (PLoS ONE, 2015).

Among all 13,000 compounds or so, about 3,200 (25%) showed an effect of 50% or more. Some of the results follow.

For the assay, the system named is P. falciparum stage V gametocytes. Also noted: BacTiter-Glo ATP luminescence viability of purified stage V gametocytes in 384-well plates, per cent inhibition versus DMSO. As to conditions: 48 h, 5 µM; inhibitor.
Take `O=C(Nc1cccc(-c2cccc(-c3nc4ccc(C(F)(F)F)cc4[nH]3)c2)c1)c1cnc[nH]1` [TCMDC-136935]: the % Inhibition (in general, the drop in the measured response relative to a control, in per cent) is reported as 37.83%.

As for `CC(C)(CNC(=O)[C@@H]1CCCN(CCOc2ccc(Cl)cc2)C1)c1nc(-c2ccc(Cl)c(O)c2)c(-c2ccncc2)[nH]1` [TCMDC-141125], the “% Inhibition” value came out at 7.649%.

In the case of `CCN1CCN(c2cc(C)c3cc(NC(=O)c4ccc(N(CC)CC)cc4)ccc3n2)CC1` [TCMDC-125574], the “% Inhibition” value was found to be 18.21%.

Turning to `C=C1C(C(=O)OCC)=CN(CC)c2cc(O[C@@H]3CCN(C(=O)OC(C)(C)C)C3)ccc21` [TCMDC-135647], the “% Inhibition” value was found to be 15.51%. Under `COc1ccc2ncc(F)c([C@@H](O)CN3CCC(NCc4ccc5c(c4)NCCS5)CC3)c2n1` [TCMDC-135765] stands 82.34%; under `COc1nc2c(CCN3CCC(NCc4ccc5c(c4)NC(=O)CO5)CC3)c(Cl)cnc2cc1F` [TCMDC-135767], 23.61%; under `CC(C)[C@H](NC(=O)NC1CCC(CCN2C3CCC2CC(OC(=O)C(CO)c2ccccc2)C3)CC1)C(O)(c1ccccc1)c1ccccc1` (stereo partly drawn) [TCMDC-136457], -19.47%. Under `COc1cccc(OCC2CCCN(CCCCNC(=O)c3ccc(NC(=O)c4ccc(Cl)cc4)cc3)C2)c1` (stereo not shown) [TCMDC-138269] stands 92.38%. Take `CCCCCOc1c(CCC)cc(Cc2cnc(N)nc2N)cc1CCC` [TCMDC-137287]: the “% Inhibition” value is on record as -6.135%. Under `CCCN(CC1CC1)c1nc(C)nc2c(-c3ccccc3)cc(C)cc12` [TCMDC-138123] stands 91.17%; under `O=C(Nc1cccc(CN2CCN(C(=O)c3cccs3)CC2)c1)c1cccs1` [TCMDC-136329], 33.24%; under `CCN(CC)CCNc1ccnc2[nH]c3ccc([N+](=O)[O-])cc3c12` [TCMDC-131978], 4.282%. Consider `Cc1cc(NN=Cc2ccccc2Cl)c2ccccc2n1` [TCMDC-142059], for which the “% Inhibition” value is reported as -35.38%. Under `O=C(/C=C/c1ccc(Cl)c(Cl)c1)NCCCCCN1CCCN(C(=O)Nc2cccc(C(F)(F)F)c2)CC1` [TCMDC-135758] stands 79.21%. Next, `CN1CCC(NCc2cccc(-c3ccc(S(=O)(=O)NCCc4ccccn4)cc3)c2)CC1` [TCMDC-132214]: 81.33%; `COC(=O)C(C)(C)Cc1c(SC(C)(C)C)c2cc(C(C)C)ccc2n1Cc1ccc(Cl)cc1` [TCMDC-131973]: 5.735%; `CCN(CC)CCN(Cc1ccc(-c2ccc(Cl)cc2)cc1)C(=O)Cn1cc(CN(C)C)c(=O)nc1SCc1ccc(F)cc1` [TCMDC-140406]: 107.7%. Under `O=C(NCCCCN1CCC(c2ccc3c(c2OCc2ccncc2)CCCC3)CC1)c1ccc(NC(=O)c2ccc(Cl)cc2)cc1` [TCMDC-138725] stands 119.9%; under `O=C(CN(c1cccc(C(F)(F)F)c1)S(=O)(=O)c1ccc(Cl)cc1)NCCC(c1ccccc1)c1ccccc1` [TCMDC-136712], 5.637%; under `CC(C)Oc1ccc(N2CCN(CCCCNC(=O)c3ccc(NC(=O)c4ccc(Cl)cc4)cc3)CC2)c(OC(C)C)c1` [TCMDC-138245], -2.12%. Take `CCC(CC)N1CCN(CC(=O)Nc2ccc([N+](=O)[O-])cc2C(=O)Nc2cccc(OC)c2)CC1` [TCMDC-123679]: the “% Inhibition” value is recorded as -23.44%. Next, `Cc1cccc(-n2c(=O)c3c4c(sc3n3c(SCCC(C)C)nnc23)CCCC4)c1` [TCMDC-125651]: 34.66%. Under `O=C(Nc1ccc(SC(F)(F)F)cc1)Nc1ccnc2ccccc12` [TCMDC-139287] stands 73.37%. Next, `CC(C)C[C@H](NC(=O)c1ccc(OCCN2CCOCC2)cc1)C(=O)N[C@H](/C=N/N(C)C(=O)c1ccccc1)CCc1ccccc1` [TCMDC-135854]: 17.32%.

In the case of `Nc1ncnc2cc(-c3cccc(S(N)(=O)=O)c3)sc12` [TCMDC-135294], the “% Inhibition” value was -17.5%. For `CC(C)CNC(=O)c1cncc(-c2ccc(CN3CCC(N4CCCC4)CC3)cc2)c1` [TCMDC-134236], the “% Inhibition” value is reported as 32.19%.

With `Cc1nc2nc(N)nc(N)c2c(C)c1Cc1cccc(C(F)(F)F)c1` [TCMDC-137658], the “% Inhibition” value was -3.325%.

Regarding `COc1ccc(C2NCCc3c2[nH]c2ccccc32)cc1CN1CCN(c2ccc(F)cc2)CC1` (stereo not drawn) [TCMDC-124340], the “% Inhibition” value was -3.324%. On to `Cc1ccc(NC(=O)c2ccc3ncccc3c2)cc1OC1CCN(Cc2ccsc2)C1` (stereo not drawn) [TCMDC-133949], for which the “% Inhibition” value is reported as -9.977%. Under `CN1CCC(NCc2ccc(S(=O)(=O)Nc3ccc(Oc4cccc(Cl)c4)cc3)cc2)CC1` [TCMDC-136201] stands 14.91%.

For the compound `Nc1nccc2ccc(-c3ccnc(NCc4cccnc4)n3)cc12` [TCMDC-136735], the “% Inhibition” value amounted to -3.627%. Under `C=CCOc1ccc(CNC2CCN(Cc3ccccc3)CC2)cc1Br` [TCMDC-125268] stands 13.93%; under `CC(C)(CNCCOc1ccc(Cl)cc1)c1nc(-c2ccc(Cl)c(O)c2)c(-c2ccnc(N)n2)[nH]1` [TCMDC-141161], 36.73%; under `CC1CCC2(CC1)N=C(N)N=C(N)N2OCc1cc2ccccc2c2ccccc12` (stereo not drawn) [TCMDC-131590], 22.45%.

On to `CN(C)Cc1ccc(-c2cccc(NC(=O)c3ccc(Cl)cc3)c2)cc1` [TCMDC-132632], for which the “% Inhibition” value stood at 4.982%. Regarding `CN(C)CCCNc1ccnc2cc(Cl)ccc12` [TCMDC-123919], the “% Inhibition” value came out at 17.18%. Next, `Cc1ccc(Nc2nc3cc(N(C)c4ccnc(Nc5cccc(CCS(C)(=O)=O)c5)n4)ccc3n2C)cc1` [TCMDC-138853]: -59.51%; `COc1ccc(CCNC(=O)c2cnc3c(c2)nc(-c2cnc(-c4ccccc4)[nH]2)n3CCc2cnc[nH]2)cc1` [TCMDC-139689]: -21.36%; `Cc1cc(NC(=O)c2cccs2)ccc1OC1CCN(Cc2ccccc2)CC1` [TCMDC-133988]: 37.37%. Next, `N#Cc1cccc(-c2cnc(N)c(-c3nc4ccc(S(N)(=O)=O)cc4[nH]3)c2)c1` [TCMDC-138816]: 7.84%.

As for `COc1ccccc1C(=O)Nc1ccc(Nc2nc(C)cc(N3CCOCC3)n2)cc1` [TCMDC-124706], the “% Inhibition” value is on record as 21.35%. Turning to `O=C(NCCNc1ccnc(Nc2ccc(F)cc2)n1)Nc1ccccc1F` [TCMDC-133640], the “% Inhibition” value was found to be -0.7257%.

With `COc1ccc(CC(Cc2ccc(OC)cc2)NCC(O)c2cccc(Cl)c2)cc1` (stereo not drawn) [TCMDC-131543], the “% Inhibition” value is reported as 12.1%. Under `Cc1cc(NCCC(=O)Nc2ccccc2)nc(NCCOc2ccccc2)n1` [TCMDC-134878] stands 88.65%. Under `COc1cc(Cc2cnc(N)nc2N)cc(OCCCCCCN2C(=O)c3ccccc3C2=O)c1OC` [TCMDC-138043] stands 3.318%; under `COc1ccc(CN2CCCC(Nc3ccc(F)c(F)c3)C2)c(O)c1` (stereo not shown) [TCMDC-124607], 5.364%; under `O=C(Cc1ccc(Nc2nccc(Nc3cccc4[nH]ncc34)n2)cc1)Nc1ccc(C(F)(F)F)cc1` [TCMDC-136243], 0.831%.

As for `COc1cc(F)c2nccc([C@@H](O)CN3CCC(NCc4nc5c(F)cccc5[nH]4)CC3)c2c1` [TCMDC-140970], the “% Inhibition” value amounted to -8.506%. Turning to `COc1ccc(Nc2nc(NCc3cccc(NS(C)(=O)=O)c3)cc(-c3ccc(OC)cc3)n2)cc1` [TCMDC-133457], the “% Inhibition” value amounted to -11.45%.

As to `CC(=O)Nc1ccc2[nH]cc(C3CCN(CC4CCC(NC(=O)/C=C/c5ccccc5Cl)CC4)CC3)c2n1` (stereo not shown) [TCMDC-140111], the “% Inhibition” value was 60.6%. As to `Cc1cc(OCCCN2CCCCC2C)ccc1NC(=O)COc1ccc(Cl)cc1C(=O)c1cc(Cl)cc(C#N)c1` (stereo not shown) [TCMDC-134727], the “% Inhibition” value came out at 73.35%. Under `CN1CCN(c2ccnc3ccc(NC(=O)Nc4ccc(Br)cc4)cc23)CC1` [TCMDC-139324] stands -20.3%. Turning to `O=C(NCCc1cccc(F)c1)c1cc(Br)cc(N2CCN(c3ccncc3)CC2)c1` [TCMDC-135145], the “% Inhibition” value is 3.253%. Next, `COC(=O)c1noc(C)c1I` [TCMDC-131678]: -0.6747%.

Consider `COc1ccc(NC(=O)c2cn(-c3ccc(C(C)(C)C)cc3)nc2C)cc1N1CCN(C)CC1` [TCMDC-138689], for which the “% Inhibition” value is reported as -23.67%.

For `Cn1cccc1C(=O)Nc1cccc(-c2nn3ccccc3c2-c2ccnc(Nc3ccc4c(c3)OCCO4)n2)c1` [TCMDC-135663], the “% Inhibition” value is recorded as -4.275%. Regarding `CCCCNCc1ccc(-c2nc(CN(Cc3ccc(Cl)c(Cl)c3)S(=O)(=O)c3ccc(NC(C)=O)cc3)cs2)cc1` [TCMDC-141597], the “% Inhibition” value worked out at 93.87%. Take `NC(=O)c1cccc(CN2Cc3ccccc3OC3(CCN(Cc4c[nH]c5cnccc45)CC3)C2)c1` [TCMDC-133382]: the “% Inhibition” value is listed as -16.29%.

As to `CC(C)CCN1CCC(Oc2ccc(NC(=O)c3cccs3)cc2Cl)CC1` [TCMDC-133974], the “% Inhibition” value is 92.16%. Take `COc1ccc(CN(C)CCCc2ccc(NC(=O)c3cc4ccccc4[nH]3)cc2)cc1OC` [TCMDC-131855]: the “% Inhibition” value was found to be -11.14%. Under `Cc1ccc(Oc2ccccc2NC(=O)CCc2nc3ccccc3c(=O)[nH]2)cc1` [TCMDC-125459] stands 59.46%; under `CCCCCN1CCC(NC(=O)c2ccc(C(=O)Nc3ccc(C(C)C)cc3)cc2)C1` (stereo not shown) [TCMDC-136744], -20.17%; under `CSc1nc2nc(C)c(Cc3cccc(C(F)(F)F)c3)c(C)n2n1` [TCMDC-123763], -63.49%. Under `CN(C)Cc1cccc(-c2ccc(NC(=O)c3ccc4c(=O)n(Cc5ccoc5)cnc4c3)cc2)c1` [TCMDC-132369] stands 14.65%. Regarding `Cc1c(Cn2ncc(N3CCC(N)CC3)c(Cl)c2=O)cccc1NC(=O)Nc1ccc(-c2ccccc2)cc1` [TCMDC-141931], the “% Inhibition” value is 109.1%.

Consider `Oc1ccccc1CN1CCN(C(c2ccccc2)c2ccccc2)CC1` [TCMDC-124458], for which the “% Inhibition” value was 18.52%. Regarding `Cc1cc(N2CCN(CC3CCN(C)CC3)CC2)nc(Nc2ccc(Cl)cc2)n1` [TCMDC-137012], the “% Inhibition” value was 55.47%.
